Compounds without any hit were thinned out: in the full panel of roughly 83,000, 20% have a hit.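 96-well plates, one dose, 48 hours. Percent growth reported; active if below 10.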 Values without a mark were called inactive. The source made the active and inactive calls.

The test deals with SK-MEL-28 melanoma. Briefly: NCI-60 one-dose screen, 48 h (100 = growth as untreated, 0 = no growth, -100 = all killed). The settings on record: 10 µM unless noted.
Regarding `O=C1Nc2ccccc2/C1=C/c1cn(C(=O)c2c(Cl)cccc2Cl)c2ccccc12`, the growth was 81.5%.

Regarding `C=CCn1c(C)nc2cc(Nc3nc(N4CCCC4)nc4ccccc34)ccc21`, the growth was 80.1%. The result for `COc1ccc2nc(NNC(=O)c3cnccn3)c3cccn3c2c1` reads 11.7%.

Take `CC(=O)OC1CCC2(C)C(=CC3C4CCC(=O)C4(C)CCC32)C1` (stereo not drawn): the growth was 102%. The result for `Cc1ccc(-n2c(-c3ccccc3)c(-c3ccccc3)c3c(SCC(=O)n4[nH]c(N)cc4=O)ncnc32)cc1` reads 101%; that for `C[C@@H]1N=C(c2ccc3ccccc3n2)Nc2nc3ccccn3c2C1=O`, 112%. The result for `N[C@@H](CCCCNCC(=O)O)C(=O)O` reads 104%; that for `Clc1cccc(Cl)c1C(Nc1nc2ccccc2s1)Nc1nc2ccccc2s1`, 109%; that for `COc1cc(/C=C/C(=O)c2c(C)nc3ccccc3c2C)ccc1OCCCN1CCN(C(=O)c2ccco2)CC1`, -29% (active).

As to `Cc1ccc(Cc2cnc(NC(=O)c3ccc4noc(-c5ccccc5)c4c3)s2)cc1`, the growth is 99%. `CC(=O)c1nc(Nc2ccc(C)cc2)sc1C`: the growth was 95.2%. As to `Cc1c(C(=O)OC(=NC2CCCCC2)NC2CCCCC2)sc2c1c(=O)nc1c(C#N)n[nH]n12`, the growth was 100%. The result for `O=C(CCc1nnc(CN(c2ccccc2)c2ccccc2)o1)c1nc2ccccc2[nH]1` reads 112%; that for `O=C(CC(SCc1ccccc1)c1ccccc1)c1ccccc1` (stereo not drawn), 105%; that for `COc1ccc(-c2nc3ccc4[nH]ncc4c3c3c2CCCC3)cc1B(O)O`, 68.1%.

As for `CC(C)(C)OC(=O)Nc1ccc2c(c1)C(NC(=O)Nc1cccc(C#N)c1)CC(C)(C)O2` (stereo not drawn), the growth was 74.7%.

As for `O=C(NCCc1ccc(O)c(O)c1)C12CC3CC(CC(C3)C1)C2`, the growth is 104%. Regarding `CC1=NOC(=O)/C1=C\c1ccc(O)cc1`, the growth is 103%.

For `O=C1/C(=C\c2cccnc2)SC(=S)N1CCc1ccc(O)cc1`, the growth was 71%. Consider `Cn1cc(-c2csc(-c3cccc(F)c3)n2)c2cccnc21`, for which the growth was -57.8% [100 µM] (active). The value for `C=CCn1c(C)nc2cc(Nc3nc(Cl)nc4ccccc34)ccc21` was 107%; that for `O=C(NC(Cc1nnc2n(Cc3ccccc3)c(=O)c3c4c(sc3n12)CCCC4)c1ccc(Cl)cc1)c1ccccc1` (stereo not drawn) was 103%; that for `N#Cc1c(-c2cccc(Cl)c2)cc(-c2cccc(Cl)c2)[nH]c1=O` was 78.5%. The value for `Clc1cccc(Cl)c1/C=C/c1cc(/C=C/c2c(Cl)cccc2Cl)[nH]n1` was 46.2%; that for `O=C1c2cccc(NCCN=Cc3cc([N+](=O)[O-])ccc3O)c2C(=O)c2c(NCCN=Cc3cc([N+](=O)[O-])ccc3O)cccc21` was 102%; that for `COC(=O)[C@H](CSC)N(C)C(=O)[C@@H]1CSSC[C@@H](NC(=O)c2nc3ccccc3cc2O)C(=O)NCC(=O)N1C` was 83.4%. The value for `O=C1N=c2cc3c(cc2=C/C1=C/c1sc(=S)n(CCc2ccc(O)cc2)c1O)OCCO3` was 38.7%; that for `O=C1CC(N2C(=O)/C(=C/C(Cl)=C\c3ccc([N+](=O)[O-])cc3)SC2=S)C(=O)N1c1ccc(O)cc1` (stereo not drawn) was -34% (active). Regarding `CC(C)(C)C(CCc1ccc(Cl)cc1)N1CCN(C2CCCCC2)CC1` (stereo not drawn), the growth is 83.1%. As to `COC1=C(OC)C(=O)C(OC)=C(OC)C1=O`, the growth is 105%.

For the compound `COc1cc2ncn3c(=O)c4c5c(sc4nc3c2cc1OC)CCCC5`, the growth is 106%. The value for `CCn1c(C)nc2cc(C(N)=O)ccc21` was 113%. The value for `O=C(CCCCCCSc1nc(-c2ccccc2)cc(-c2ccc(Cl)cc2)n1)NO` was 42%. The value for `O=C(Nc1cccc(C(F)(F)F)c1)Nc1cccc(C(F)(F)F)c1` was 26.8%; that for `COc1ccc(NC(=O)c2nc(-c3cc(OC)c(OC)c(OC)c3)n(-c3cccc4ccccc34)n2)cc1OC` was 55.4%. Take `CCSC1=NC2C(N(CC)C(=O)N2CC)N1/N=C/C=C/c1ccccc1[N+](=O)[O-]` (stereo not drawn): the growth is 54.5%. The value for `CC(C)C(=O)Nc1n[nH]c2cc(-c3cccc(NS(=O)(=O)C4CC4)c3)ccc12` was 78.4%; that for `Cn1c(=O)c2[nH]c(NN)nc2n(C)c1=O` was 103%.

The values are drawn from PubChem BioAssay (NCI).
